Source: PubChem BioAssay (National Center for Advancing Translational Sciences (NCATS))
Rows were chosen to be rich in hits. Some 8% of all compounds tested hit in one or more screens of this group.
SW480 rerep: A quantitative high throughput screen for small molecules that induce DNA re-replication in SW480 colon adenocarcinoma cells. SW480 DNA re-replication, Hoechst DNA content imaging, 48 h. Potency, µM (titrated, usually from 46.1 µM), without a hit: top-dose re-replication activation, actives largely listed as activators. 1.8% of 340,000 active. AID 624297, 2012; also: % of control where 0% means no effect; nearly all actives have a fitted effect of over 55% in size
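First, 250 cells per well were seeded. Next, compound or vehicle (23 nL) was pinned in, plates sat 48 hr at 37 C. Finally Hoechst was added for 40 min before fluorescence scanning.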
KB-V1 cytotox: qHTS assay for MDR1-selective chemotherapeutics: Primary screen using the drug-selected MDR subline cells KB-V1; 3.4% of 400,000 active; KB-V1 MDR cells viability, CellTiter-Glo, 72 h; Potency, µM (top dose mostly 46.1 µM), most hits filed as cytotoxic; also: % is scaled to controls: 0 for no effect and ±100 for the full control effect; nearly all actives have a fitted effect of over 60% in size
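Cytotoxicity via CellTiter-Glo luminescence after 72 h compound exposure at 37 degrees C. Cells: drug-selected KB-V1 line, DMEM phenol-red free plus 10% FBS. Compounds tested at multiple concentrations; normalized data fitted to concentration-effect curves.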
KB-3-1 tox: qHTS assay for MDR1-selective chemotherapeutics: Primary screen using the parental adenocarcinoma cell KB-3-1; KB-3-1 viability, CellTiter-Glo ATP luminescence, 72 h; Potency, µM (top dose mostly 46.1 µM), most hits filed as cytotoxic; 1.4% of 400,000 active; AID 1347075, 2019; also: % is scaled to controls: 0 for no effect and ±100 for the full control effect; nearly all actives have a fitted effect of over 60% in size
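Luminescent ATP read-out (CellTiter-Glo) measures survival of drug-naive KB-3-1 cells after 72 h compound exposure at 37 °C. Titration series was screened from lowest to highest concentration, with DMSO vehicle plates as background controls.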
HT1080 IDH1KD tx: qHTS for induction of synthetic lethality in tumor cells producing 2HG: qHTS for the HT-1080-IDH1KD cell line | HT-1080 IDH1 knockdown viability, ATP luminescence, 48 h | Potency, µM (highest dose often 46.1 µM), for the others: at the top dose activity, negative = toxicity, usual class: cytotoxic | 2% of 360,000 active;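 also: 0% = DMSO wells and -100% = cell-free medium wells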
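Viability of IDH1-knockdown HT-1080 fibrosarcoma cells was assessed by CellTiter-Glo after 48 h at 37 °C with titrated compound; concentration-effect curves were classified by fit quality and response size.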
HT1080-NT tox: qHTS for induction of synthetic lethality in tumor cells producing 2HG: qHTS for the HT-1080-NT fibrosarcoma cell line. HT-1080-NT fibrosarcoma viability, CellTiter-Glo ATP luminescence, 48 h. Potency, µM (top dose mostly 46.1 µM), for the others: top-dose activity, negative = less viability, usual class: cytotoxic. 1.6% of 360,000 active. AID 686970, 2013;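 also: NT is the 2HG producing partner of a matched IDH1 knockdown line; 0% = DMSO-treated cells and -100% = media-only wells without cells; nearly all actives have a fitted effect of over 55% in size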
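750 cells/well, RPMI + 5% FBS; 2 h settle, compound pin-transfer, 48 h at 37 degrees C. CellTiter-Glo 10 min RT, luminescence. Normalized to DMSO and media-only wells.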
MCF10A rerep: A quantitative high throughput screen for small molecules that induce DNA re-replication in MCF 10a normal breast cells; AID 624296, 2012; 2.9% of 350,000 active; Potency, µM (titrated, usually from 46.1 µM), inactives show top-dose activity, positive = re-replication, most hits filed as activators; MCF 10A DNA re-replication, Hoechst nuclear intensity, 48 h; also: % of control where 0% means no effect; nearly all actives have a fitted effect of over 50% in size
The depositor's hits bear a star; i = inactive; u = inconclusive; x = not tested or not shown; ! = not active in a repeat; [ ] = remark or other dose. Calls follow the shape of the dose curve; as a rule, active = well fitted curve in the direction sought with a large enough effect; inconclusive = small, poorly fitted or top-dose-only effect, or another doubt; inactive = no such curve, though single readings can be large; an effect the other way counts as inactive or inconclusive. Potency is read from the fitted curve at half-maximal effect.

SMILES | SW480 rerep | KB-V1 cytotox | KB-3-1 tox | HT1080 IDH1KD tx | HT1080-NT tox | MCF10A rerep
CN(C)S(=O)(=O)N1CCc2ccc(NC(=O)c3ccc(C(F)(F)F)cc3)cc2C1 | -3% | u | u | u | 16µM* | 7%
CC1=C(C(=O)Nc2ccc(F)cc2F)C2(CCCCCC2)OC1=O | x | i | u | x | x | x
CN1CCN(CCCN2c3ccccc3Sc3ccc(C(F)(F)F)cc32)CC1 | u | 21µM*! | u | u | 21µM*! | 23µM*
O=C(CC(=O)c1ccccn1)c1ccccc1 | u | 13µM* | u | u | -10% | -5%
Cc1ccc2nc(N3C(=O)C(O)=C(C(=O)c4cc5ccccc5o4)C3c3cccs3)sc2c1 (centres undefined) | 19% | i | i | -16% | -1% | 5.8µM*
CCOc1ccc(NC(=O)Cn2nc(CC)n3c(cc4sccc43)c2=O)cc1 | x | i | i | x | x | x
Cc1ccc(S(=O)(=O)Nc2cc3c(cc2NCc2ccccc2)n(C)c(=O)n3C)cc1 | x | i | i | x | x | x
CCCN1CCN(CCCNC(=S)Nc2ccc3nc(N4CCN(CC)CC4)cc(C)c3c2)CC1 | 3% | u | i | -4% | -2% | 16%
CN(CC(=O)Nc1cccc(F)c1)C(=O)c1cc(-c2cccs2)nn1-c1ccccc1 | 5% | u | i | -12% | -5% | u
CCc1ccc(NC(=O)Cn2c(=O)n(CCc3ccccc3)c(=O)c3sc4ccccc4c32)cc1 | x | i | i | x | x | x
Cc1nn(Cc2ccccc2Cl)c2sc(C(=O)NCCCn3ccnc3)cc12 | 0% | i | i | -23% | -3% | u
COc1ccc(C(=O)N[C@H](C(=O)Nc2nc3ccccc3[nH]2)C(C)C)cc1 | 9.2µM* | 16µM* | 2.1µM* | 5.8µM* | 5.8µM* | u
COc1ccc2cnnc(SCC(=O)Nc3ccccc3)c2c1OC | -6% | 2.9µM* | i | 0% | 0% | -8%
CCc1ccccc1NC(=O)c1ccc2c(O)c(S(=O)(=O)c3ccccc3)c(=O)[nH]c2c1 | x | i | i | x | x | x
COc1ccc(/C=N/Nc2nncn2N)cc1Br | 15% | i | i | u | 16µM* | -6%
CCCCn1c(-c2nonc2NC(=O)c2ccccc2Cl)nc2ccccc21 | 7% | u | 3.3µM* | -4% | -15% | 16%
Cc1cc([N+](=O)[O-])nn1CCCC(=O)Nc1cc(Oc2ccccc2)cc([N+](=O)[O-])c1 | -7% | i | i | -1% | -3% | -4%
CC(C)Cc1nc2oc3c(=O)[nH]cnc3c2c2c1CCCC2 | -83% | 18µM* | i | -9% | 7% | 1%
CCOC(=O)c1cc(-c2ccco2)nc2c1c(C)nn2-c1ccccc1 | 15% | i | i | 6% | 4% | 9.2µM*
NC(=O)c1ccc(NC(=O)CSc2nnc(C3CC3)n2C2CC2)cc1 | -15% | i | i | 16% | 7% | -38%
CCCCc1c(-c2ccc(F)cc2)ncn1CCc1ccccc1OC | x | 12µM* | u | u | u | x
O=C(Nc1ccccc1C(=O)N1CCCC1)c1cccc(S(=O)(=O)N2CCCCCC2)c1 | -1%[9.22 µM] | i | i | 3% | 3% | 15%
COc1ccccc1CNC(=O)CCC1N=C2c3ccccc3N=C(SCC(=O)Nc3ccc(F)cc3)N2C1=O (centres undefined) | x | i | i | x | x | x
